Source: PubChem BioAssay AID1159580 (chemical genetic matrix, 2015)
Among all 5,500 compounds or so, about 2,000 (36%) were called active. About 18% were inconclusive and are not listed. No stated cut-off is given here; in the data, active means normalized growth mostly below about 0.91 (no sharp cut-off); inconclusive means no clear call, values can overlap the other calls; inactive means mostly above about 0.92. The list shows a part of the results.

Test: chemical genetic growth profiling, strain panel (AID 1159580);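 further: tested at 20 µM; growth read once vehicle control cultures reached saturation at 30 °C; 1 = growth at the plate median or of vehicle wells; lower values mean less growth of the strain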
Conditions: growth OD

Measured: normalized growth

CNC(=O)CSP(=S)(OC)OC
inactive: S. cerevisiae deletion strains, locus YJR075W, strain HOC1, active compounds read low 1.02 | S. cerevisiae deletion strains, locus YKL009W, strain mrt4, active compounds read low 1 | S. cerevisiae deletion strains, locus YKL068W, active compounds read low 1.01 | S. cerevisiae deletion strains, locus YKL085W, strain MDH1 (second series), active compounds read low 1.01 | S. cerevisiae deletion strains, locus YKL085W, strain MDH1, active compounds read low 1.01 | S. cerevisiae deletion strains, locus YKL160W, strain elf1, active compounds read low 1.01 | S. cerevisiae deletion strains, locus YKL190W, strain CNB1, active compounds read low 0.979 | S. cerevisiae deletion strains, locus YKR001C, strain vps1, active compounds read low 1.02 | S. cerevisiae deletion strains, locus YKR026C, strain gcn3, active compounds read low 1.01 | S. cerevisiae deletion strains, locus YKR091W, strain srl3, active compounds read low 1.02 | S. cerevisiae deletion strains, locus YLL001W, strain dnm1, active compounds read low 1.01 | S. cerevisiae deletion strains, locus YLL026W, active compounds read low 1.02 | S. cerevisiae deletion strains, locus YLL041C, strain sdh2, active compounds read low 1.03 | S. cerevisiae deletion strains, locus YLR027C, strain aat2, active compounds read low 1.01 | S. cerevisiae deletion strains, locus YLR039C, strain RIC1, active compounds read low 0.993 | S. cerevisiae deletion strains, locus YLR058C, strain SHM2, active compounds read low 1.01 | S. cerevisiae deletion strains, locus YLR102C, strain apc9, active compounds read low 1.02 | S. cerevisiae deletion strains, locus YLR113W, strain HOG1, active compounds read low 0.997 | S. cerevisiae deletion strains, locus YLR221C, strain rsa3, active compounds read low 1.03 | S. cerevisiae deletion strains, locus YLR258W, strain gsy2, active compounds read low 1.03 | S. cerevisiae deletion strains, locus YLR262C, strain YPT6 (second series), active compounds read low 1.05 | S. cerevisiae deletion strains, locus YLR262C, strain YPT6, active compounds read low 0.999 | S. cerevisiae deletion strains, locus YLR268W, strain sec22, active compounds read low 1.01 | S. cerevisiae deletion strains, locus YLR320W, strain mms22, active compounds read low 1.02 | S. cerevisiae deletion strains, locus YLR330W, strain CHS5, active compounds read low 1.01 | S. cerevisiae deletion strains, locus YLR342W, strain FKS1 (second series), active compounds read low 1.04 | S. cerevisiae deletion strains, locus YLR342W, strain FKS1, active compounds read low 1.02 | S. cerevisiae deletion strains, locus YLR357W, strain rsc2, active compounds read low 0.986 | S. cerevisiae deletion strains, locus YLR370C, strain arc18, active compounds read low 1.03 | S. cerevisiae deletion strains, locus YLR371W, strain rom2, active compounds read low 1.02 | S. cerevisiae deletion strains, locus YLR384C, strain iki3, active compounds read low 1.04 | S. cerevisiae deletion strains, locus YLR418C, strain cdc73, active compounds read low 1.01 | S. cerevisiae deletion strains, locus YML016C, strain PPZ1, active compounds read low 1 | S. cerevisiae deletion strains, locus YML032C, strain rad52, active compounds read low 1.03 | S. cerevisiae deletion strains, locus YML120C, strain ndi1, active compounds read low 1.02 | S. cerevisiae deletion strains, locus YML124C, strain tub3, active compounds read low 1.02 | S. cerevisiae deletion strains, locus YMR058W, strain fet3, active compounds read low 1.01 | S. cerevisiae deletion strains, locus YMR078C, strain ctf18, active compounds read low 1.02 | S. cerevisiae deletion strains, locus YMR125W, strain sto1, active compounds read low 1.02 | S. cerevisiae deletion strains, locus YMR129W, active compounds read low 1.01 | S. cerevisiae deletion strains, locus YMR205C, strain PFK2, active compounds read low 1.01 | S. cerevisiae deletion strains, locus YMR223W, strain ubp8, active compounds read low 1.02 | S. cerevisiae deletion strains, locus YMR231W, strain pep5, active compounds read low 1.01 | S. cerevisiae deletion strains, locus YMR263W, strain SAP30, active compounds read low 1.02 | S. cerevisiae deletion strains, locus YMR307W, strain GAS1, active compounds read low 1.03 | S. cerevisiae deletion strains, locus YNL067W, strain RPL9B, active compounds read low 1.01 | S. cerevisiae deletion strains, locus YNL071W, strain lat1, active compounds read low 1 | S. cerevisiae deletion strains, locus YNL128W, strain TEP1, active compounds read low 1.01 | S. cerevisiae deletion strains, locus YNL153C, strain GIM3, active compounds read low 1.01 | S. cerevisiae deletion strains, locus YNL183C, strain NPR1, active compounds read low 0.982 | S. cerevisiae deletion strains, locus YNL209W, strain ssb2, active compounds read low 0.999 | S. cerevisiae deletion strains, locus YNL233W, strain BNI4, active compounds read low 0.991 | S. cerevisiae deletion strains, locus YNL248C, strain rpa49, active compounds read low 1.02 | S. cerevisiae deletion strains, locus YNL250W, strain rad50, active compounds read low 1.02 | S. cerevisiae deletion strains, locus YNL271C, strain bni1, active compounds read low 1.02 | S. cerevisiae deletion strains, locus YNL298W, strain CLA4, active compounds read low 1.02 | S. cerevisiae deletion strains, locus YNL307C, strain MCK1, active compounds read low 1.04 | S. cerevisiae deletion strains, locus YNL322C, strain KRE1 (second series), active compounds read low 1 | S. cerevisiae deletion strains, locus YNL322C, strain KRE1, active compounds read low 1.01 | S. cerevisiae deletion strains, locus YNR049C, strain mso1, active compounds read low 1.02 | S. cerevisiae deletion strains, locus YNR052C, strain pop2, active compounds read low 1.02 | S. cerevisiae deletion strains, locus YOL006C, strain TOP1, active compounds read low 1.05 | S. cerevisiae deletion strains, locus YOL012C, strain htz1 1.12 | S. cerevisiae deletion strains, locus YOL147C, strain pex11, active compounds read low 1.01 | S. cerevisiae deletion strains, locus YOR001W, strain rrp6, active compounds read low 1.02 | S. cerevisiae deletion strains, locus YOR061W, strain CKA2, active compounds read low 1.01 | S. cerevisiae deletion strains, locus YOR069W, strain VPS5, active compounds read low 1 | S. cerevisiae deletion strains, locus YOR070C, strain gyp1, active compounds read low 1.02 | S. cerevisiae deletion strains, locus YOR080W, strain dia2, active compounds read low 1.02 | S. cerevisiae deletion strains, locus YOR083W, strain WHI5, active compounds read low 1.01 | S. cerevisiae deletion strains, locus YOR106W, strain vam3, active compounds read low 1.01 | S. cerevisiae deletion strains, locus YOR136W, strain idh2, active compounds read low 1.01 | S. cerevisiae deletion strains, locus YOR144C, strain elg1, active compounds read low 1.02 | S. cerevisiae deletion strains, locus YOR184W, strain ser1, active compounds read low 1.04 | S. cerevisiae deletion strains, locus YOR231W, strain MKK1, active compounds read low 1.04 | S. cerevisiae deletion strains, locus YOR265W, strain rbl2, active compounds read low 1.03 | S. cerevisiae deletion strains, locus YOR270C, strain vph1, active compounds read low 1.05 | S. cerevisiae deletion strains, locus YOR290C, strain snf2, active compounds read low 1.03 | S. cerevisiae deletion strains, locus YOR316C, strain cot1, active compounds read low 1.03 | S. cerevisiae deletion strains, locus YPL051W, strain arl3, active compounds read low 1.01 | S. cerevisiae deletion strains, locus YPL055C, strain LGE1, active compounds read low 1 | S. cerevisiae deletion strains, locus YPL078C, strain atp4, active compounds read low 1.01 | S. cerevisiae deletion strains, locus YPL106C, strain sse1, active compounds read low 1 | S. cerevisiae deletion strains, locus YPL240C, strain hsp82, active compounds read low 1.02 | S. cerevisiae deletion strains, locus YPL241C, strain CIN2, active compounds read low 1.02 | S. cerevisiae deletion strains, locus YPL256C, strain CLN2, active compounds read low 1.05 | S. cerevisiae deletion strains, locus YPR119W, strain clb2, active compounds read low 1.02 | S. cerevisiae deletion strains, locus YPR141C, strain kar3, active compounds read low 1.02 | S. cerevisiae deletion strains, locus YPR163C, strain tif3, active compounds read low 1.02 | S. cerevisiae deletion strains, locus YPR167C, strain met16, active compounds read low 1.02 | S. cerevisiae deletion strains, strain wtn01, active compounds read low 1.02 | S. cerevisiae strains, strain wild type, active compounds read low 1.02
